# Assay outcomes (PubChem)
# Most compounds without a hit are left out; they make up all but 8.1% or so of the library.
# Sfp inh: blocks B. subtilis Sfp PPTase activity; Q9F4F7; Biochemical Sfp PPTase activity, qHTS; Potency, µM, for inactives: largest response in the series, negative = inhibition, most hits filed as inhibitors; 3.5% of 310,000 active;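 also: the enzyme is Sfp with the accession as filed and its product quenches rhodamine fluorescence; 0% = enzyme reaction without inhibitor and -100% = no enzyme wells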
#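 With Hepes-Na pH 7.6 buffer containing 10 mM MgCl2, Sfp (15 nM) modified BHQ-2-YbbR (12.5 uM) using rhodamine-CoA (5 uM). Two reads 30 minutes apart at 525/598 nm yielded each well's rate.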
# PINK1 modulator: changes PINK1 expression; AID 624263; Potency, µM (series often up to 76.6 µM), without a hit: at the highest dose activation (PINK1 increase), usual class: activators; PINK1 immunofluorescence, high-content cytometry, 24 h; 0.2% of 410,000 active; active = well fitted activation curve with a large enough effect; inconclusive = small, poorly fitted or top-dose-only effect; cell line not stated here; also: % of control where 0% means no effect; nearly all actives have a fitted effect of over 65% in size
#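 Cells are seeded, rested 12 hours, then given compound at five concentrations or DMSO for 24 hours. After fixation, blocking and antibody staining, PINK1 amount and mitochondrial localization are scored; CCCP serves as control.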
# Gal4-VP16 FLuc: inhibits Gal4-VP16 luciferase reporter, ROR gamma counter-screen. Potency, µM (series often up to 53.6 µM), inactives show top-dose activity, negative = inhibition, hits mostly inhibitors. AID 2546. 3.5% of 310,000 active. Drosophila S2 Gal4-VP16 UAS-luciferase, luminescence, 20 h;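 also: Gal4-VP16 expression switched on by copper sulfate through the metallothionein promoter; % is scaled to controls: 0 for no effect and ±100 for the full control effect; nearly all actives have a fitted effect of over 50% in size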
# RORg inh: ROR gamma (mouse) transcription inhibition. P51450. Drosophila S2 Gal4-RORgamma UAS-luciferase reporter, 20 h. Potency, µM (highest dose often 53.6 µM), for the others: top-dose activity change, negative = inhibition, hits mostly inhibitors. 5.4% of 310,000 active; also: % is scaled to controls: 0 for no effect and ±100 for the full control effect; nearly all actives have a fitted effect of over 60% in size
# Target sequence (P51450 whole entry, looked up, the tested form may be a part): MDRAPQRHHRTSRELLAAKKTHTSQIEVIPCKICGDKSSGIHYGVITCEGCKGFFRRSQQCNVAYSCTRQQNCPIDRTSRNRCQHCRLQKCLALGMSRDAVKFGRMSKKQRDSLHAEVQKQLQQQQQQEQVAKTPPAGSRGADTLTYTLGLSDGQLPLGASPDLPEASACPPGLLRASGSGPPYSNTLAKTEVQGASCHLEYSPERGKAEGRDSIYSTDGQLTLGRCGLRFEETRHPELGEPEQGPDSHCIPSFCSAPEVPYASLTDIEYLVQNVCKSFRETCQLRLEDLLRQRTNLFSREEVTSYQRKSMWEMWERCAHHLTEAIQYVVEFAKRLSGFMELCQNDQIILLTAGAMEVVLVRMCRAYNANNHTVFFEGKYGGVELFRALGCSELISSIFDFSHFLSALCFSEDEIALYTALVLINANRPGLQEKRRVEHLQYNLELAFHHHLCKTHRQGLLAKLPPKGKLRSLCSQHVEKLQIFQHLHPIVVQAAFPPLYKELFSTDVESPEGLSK
#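 Luciferase reporter read in Schneider cells carrying Gal4-RORγ (mouse) and UAS-Photinus luciferase; cells given compound 1 h before 700 uM copper sulfate induction, then incubated 20 h at ambient temperature.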
# ClpP mod: qHTS Assay for Activators of ClpP. ATP-dependent Clp protease proteolytic subunit (Bacillus subtilis (strain 168)), P80244. purified B. subtilis ClpP, FRET peptide cleavage, 20 min. Potency, µM (doses to about 57.5 µM), for the others: top-dose activity change, negative = active. 1.9% of 340,000 active; active = well fitted falling curve with a large enough effect; inconclusive = small, poorly fitted or top-dose-only effect; inactive = no such curve, though single readings can be large or run the other way; also: the source files actives as falling curves though it sought activators and does not explain the sign; nearly all actives have a fitted effect of over 65% in size
# Target sequence (P80244 whole entry, looked up): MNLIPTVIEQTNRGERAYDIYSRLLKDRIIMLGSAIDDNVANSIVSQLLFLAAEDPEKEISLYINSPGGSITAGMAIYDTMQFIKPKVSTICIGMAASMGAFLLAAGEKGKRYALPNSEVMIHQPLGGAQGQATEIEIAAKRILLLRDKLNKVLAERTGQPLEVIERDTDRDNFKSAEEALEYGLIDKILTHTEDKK
#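 ClpP 10 microg/mL final, pH 8 Tris/KCl buffer with BSA, glycerol, Tween-20; compound pinned in; FRET-FV substrate; RT 20 min; Ex320/Em430; ΔFRET vs ADEP 5.8 microM, DMSO, no enzyme.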
# Epigenetic reg: epigenetic control regulation, reporter derepression; murine LDR cells, GFP reporter derepression, 30 h; Potency, µM (series often up to 53.9 µM), for inactives: top-dose GFP activation, hits mostly activators; 0.2% of 280,000 active; also: % of control where 0% means no effect; nearly all actives have a fitted effect of over 60% in size
#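 Murine LDR cells carrying a silenced, genomically integrated CMV-driven GFP reporter were exposed to compound for 30 hours at 37 C. After PBS washes, GFP-positive cells (20–120 um objects) were counted by laser-scanning microplate cytometry.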
# Numbers without * were called inactive; ? = inconclusive; / = no result given; [ ] = dose if it differs, or a comment. Unless noted, calls follow the shape of the dose curve; as a rule, active = well fitted curve in the direction sought with a large enough effect; inconclusive = small, poorly fitted or top-dose-only effect, or another doubt; inactive = no such curve, though single readings can be large; an effect the other way counts as inactive or inconclusive. Potency is read from the fitted curve at half-maximal effect.
SMILES,Sfp inh,PINK1 modulator,Gal4-VP16 FLuc,RORg inh,ClpP mod,Epigenetic reg
COc1ccc(C=C2CCc3ccccc3C2=O)cc1,/,4%,/,/,0%,/
Oc1ccccc1C(=S)N1CCN(c2cccc(Cl)c2)CC1,16µM*,3%,4%,-37%,2%,0%
CN(C)c1ccc(N=Cc2ccncc2)cc1,/,0%,/,/,1%,/
COc1ccc(/C=N/Nc2nnc(-c3ccccc3)c(=O)[nH]2)cc1,11%,2%,-5%,-29%,25µM*,-2%
O=C1C2C(C(=O)N1/N=C/c1ccc(N3CCCCC3)o1)C1C=CC2C12CC2 (stereo unspecified),1µM*,-1%,3.2µM*,-15%,-3%,-1%
O=C(NCc1ccc(Cl)cc1)C1CCN(S(=O)(=O)Cc2ccccc2)CC1,/,4%,/,/,0%,0%
CCOC(=O)c1cnn2c(C)cc(-c3ccccc3)nc12,6%,-1%,-18%,-4%,-30%,-2%
O=C(NC(=S)Nc1ccccc1[N+](=O)[O-])c1ccco1,56µM*,1%,?,7.9µM*,/,5%
COc1ccccc1-c1cc(-c2ccccc2)nc(SC(C(N)=O)c2ccccc2)c1C#N (stereo unspecified),-16%,-1%,?,11µM*,-25%,?
O=C(Cn1nc2c(cc1=O)CCCC2)NCc1ccccc1Cl,/,0%,/,/,0%,0%
COc1cccc(CC(=O)Nc2ccc(-c3nc4ccccc4s3)cc2)c1,/,?,/,/,4%,3%
Fc1ccccc1-c1nc(-c2ccncc2)no1,17%,-2%,-17%,?,2%,/
Cc1ccc(NC(=O)CSc2nnc(-c3cc4occc4n3C)n2-c2ccccc2C)c(C)c1,/,-1%,/,/,-14%,-1%
CNC(=O)[C@@H]1C[C@@H](NCc2cccc(Oc3ccccc3)c2)CN1C(C)C,/,1%,/,/,/,/
CCCCNC(=O)c1cc2c(=O)n3cccc(C)c3nc2n(Cc2ccncc2)c1=N,0%,?,-11%,4%,3.5µM*,2%
O=Cc1ccccc1Cl,/,/,11%,20%,/,/
CCOC(=O)c1c(NC(=O)Cc2ccccc2)sc2c1CCN(C)C2,1%,0%,-26%,36%,-4%,/
C[C@H](NC(=O)c1cc2c(cn1)[nH]c1ccccc12)C(=O)O,8.9µM*,3%,-5%,-6%,/,/
CCOC(=O)c1[nH]c2ccc(F)cc2c1NC(=O)CCN1CCSCC1,13%,2%,1%,15%,?,-1%
NC(=S)N/N=C1\CC(c2ccc3c(c2)OCCCO3)Oc2ccc(F)cc21 (stereo unspecified),1%,13%,0.56µM*,-5%,/,?
COc1ccc(-c2c[n+]3c(n2-c2ccc(C)cc2)CCCCC3)cc1,6%,?,11µM*,-61%,/,0%
O=C(c1ccc(CSc2nc3ccncc3[nH]2)cc1)N1CCCCCC1,23%,0%,?,3%,1%,0%
Fc1ccc(COc2ccc(Cl)cc2/C=N/Nc2nc(N3CCCC3)nc(N3CCCC3)n2)cc1,17%,0%[38.3 µM],5%,?,-1%,-6%
O=C(Nc1nnc(Cc2ccc([N+](=O)[O-])cc2)s1)c1ccc2c(c1)OCO2,20%,-1%,2%,-4%,/,0%
O=[N+]([O-])c1ccc(/C=N/n2c(-c3cccnc3)n[nH]c2=S)cc1,?,0%,1%,-24%,-3%,2%
SMILES,Sfp inh,PINK1 modulator,Gal4-VP16 FLuc,RORg inh,ClpP mod,Epigenetic reg
CCc1ccc(N2CC(C(=O)N/N=C/c3ccccc3OC)CC2=O)cc1 (stereo unspecified),0%,2%,-6%,3%,0%,/
CCOC(=O)c1nn(-c2ccc(C)cc2)c(=O)cc1OCC(=O)Nc1ccc(OC)cc1,/,-1%,/,/,8.9µM*,/
Brc1cccc[n+]1CCCCCC[n+]1ccccc1Br,/,1%,/,/,-2%,/
CC(C)C1N=C2c3ccccc3N=C(SCC(=O)NCCc3ccc(S(N)(=O)=O)cc3)N2C1=O (stereo unspecified),-2%,3%,-8%,0%,32µM*,1%
O=S(=O)(c1ccc2nc(N3CCN(c4ccc(F)cc4)CC3)ccc2c1)N1CCCCC1,79µM*,7%,0%,-1%,-23%,/
C=CCn1c(CCn2c3ccccc3c3ccccc32)n[nH]c1=S,-14%,0%,3.2µM*,4µM*,-4%,?
COC(=O)c1ccccc1NC(=S)NC(=O)CC(C)C,12%,1%[38.3 µM],?,13µM*,11%,-3%
Cc1cc(NC(=O)c2ccc(S(=O)(=O)N3CCc4ccccc43)cc2)no1,8%,6%,?,11µM*,-1%,16%
CCCCCC(=O)NC(=S)NC1C2CC3CC(C2)CC1C3 (stereo unspecified),-21%,?,7.9µM*,2.2µM*,/,2%
O=C(COC(=O)CCc1nc2ccccc2n1-c1ccccc1)Nc1ccc(N2CCCCC2)cc1,0%,10%,6.3µM*,?,-2%,-1%
COc1ccc(N2CCN(Cc3nc4c(c(=O)[nH]c(=O)n4C)n3Cc3ccccc3C)CC2)cc1,/,0%,/,/,1%,-3%
Cn1c(O)c(N=Nc2ccc(F)cc2)c2ccccc21,-27%,1%,-7%,?,/,1%
O=C(N/N=C/c1ccccc1[N+](=O)[O-])c1ccncc1,3%,2%,13%,23%,2%,/
COc1cccc(N2CC(NC(=O)c3ccc(S(=O)(=O)N4CCOCC4)cc3)CC2=O)c1 (stereo unspecified),/,2%,/,/,1%,3%
CC(C)=CCc1c(O)ccc2c1OC(c1ccc(O)c(O)c1)CC2=O (stereo unspecified),2%,5%,-19%,?,-28%,?
O=C(COc1ccccc1F)N/N=C1\CCCc2ccccc21,8%,3%,?,4µM*,0%,1%
CC(Nc1nc(-c2ccc(Cl)cc2)cs1)c1nc2cc(Cl)c(N3CCCCC3)cc2n1CCOCCO (stereo unspecified),/,10%,/,/,-8%,/
CCCCn1c(CNC(=O)C(C)(C)C)nc2ccccc21,6%,1%,?,13µM*,1%,-1%
Cc1cc(C)cc(N(CC(=O)Nc2ccccc2-c2ccccc2)S(=O)(=O)c2ccccc2)c1,-3%,1%,-9%,-2%,-2%,-1%
COc1ccc(/C=C2/Sc3ccc(C(=O)NCCN4CCCCCC4)cc3NC2=O)cc1,?,-2%,20µM*,?,-2%,/
COc1ccc(/C=C/C(=O)Nc2ccc(OC)nc2)cc1,21%,1%,0%,2%,/,0%
